# In PubChem BioAssay (Tox21):
# Where “and” joins values, the source holds several entries; their conditions need not be identical. Identical values can stand only once. Inconclusive results are not listed. Where a call stands in place of a potency, no number is given. Where a structure was tested more than once in an assay, its records may differ in their call. Calls of active or inactive are those of the source. Calls follow the shape of the dose curve; as a rule, active = well fitted curve in the direction sought with a large enough effect in the repeat runs; inconclusive = weak or mixed curves; inactive = no such curve, though single readings can be large; an effect the other way counts as inactive or inconclusive.
# Assays:
# [1] = A CellTox Green Cytotoxicity Assay to monitor cytotoxicity in HEK293 cells - 40 hour (AID 1224871); also: nearly all actives have a fitted effect of over 45% in size; also: potency is read from the fitted curve at half-maximal effect
# In short: (§1)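 Fluorescence from a DNA-binding dye excluded by viable cells was measured repeatedly in the same HEK293 wells (600 cells/well) during continuous compound exposure at 37 C. Each assay gives one read point: 0, 8, 16, 24, 32 or 40 h.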
# [2] = qHTS RealTime-Glo MT Cell Viability Assay in HEK293 cells - 16 hour (AID 1224872); also: nearly all actives have a fitted effect of over 50% in size; also: potency is read from the fitted curve at half-maximal effect
# In short: (§2)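 HEK293 cells seeded with NanoLuc/prosubstrate reagent, rested 5 h at 37 C, then dosed and kept at 37 C up to 40 h. Nonlytic real-time luminescence from viable cells read at 0, 8, 16, 24, 32 and 40 h.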
# [3] = qHTS RealTime-Glo MT Cell Viability Assay in HepG2 cells - 8 hour (AID 1224873); also: nearly all actives have a fitted effect of over 55% in size; also: potency is read from the fitted curve at half-maximal effect
# In short: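 HepG2 cells mixed with RealTime-Glo MT reagents (NanoLuc plus cell-permeant prosubstrate) were seeded at 600 cells/well, incubated 5 h at 37 C/5% CO2, then pinned with compounds in DMSO; nonlytic luminescence tracked viability during 40 h treatment.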
# [4] = qHTS RealTime-Glo MT Cell Viability Assay in HEK293 cells - 40 hour (AID 1224874); conditions: RealTime-Glo luminescence; max response: stronger effect = lower value; also: nearly all actives have a fitted effect of over 50% in size; also: potency is read from the fitted curve at half-maximal effect
# In short: (§3)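 Luminescence, which tracks viable cell number through reduction of the prosubstrate to a NanoLuc substrate, was read over continuous 37 C culture. Cells (600/well) were premixed with reagent and rested 5 h before 23 nL of compound in DMSO was pinned.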
# [5] = A CellTox Green Cytotoxicity Assay to monitor cytotoxicity in HEK293 cells - 24 hour (AID 1224875); also: nearly all actives have a fitted effect of over 45% in size; also: potency is read from the fitted curve at half-maximal effect
# In short: as §1
# [6] = A CellTox Green Cytotoxicity Assay to monitor cytotoxicity in HepG2 cells - 16 hour (AID 1224876); also: nearly all actives have a fitted effect of over 45% in size; also: potency is read from the fitted curve at half-maximal effect
# In short: (§4)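 Real-time cytotoxicity: fluorescence of a cell-impermeant cyanine dye binding DNA of dead HepG2 cells, measured repeatedly (0–40 h) during compound exposure at 37 C. Cells seeded 600/well with reagent, dosed after 5 h.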
# [7] = qHTS RealTime-Glo MT Cell Viability Assay in HepG2 cells - 32 hour (AID 1224877); also: nearly all actives have a fitted effect of over 55% in size; also: potency is read from the fitted curve at half-maximal effect
# In short: (§5)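 HepG2 cells (600/well) were dispensed with RealTime-Glo reagents, incubated 5 h at 37 °C, then treated with compounds in DMSO for up to 40 h. Nonlytic NanoLuc luminescence reflecting viable cells was read at each stated time point.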
# [8] = A CellTox Green Cytotoxicity Assay to monitor cytotoxicity in HepG2 cells - 40 hour (AID 1224879); also: nearly all actives have a fitted effect of over 40% in size; also: potency is read from the fitted curve at half-maximal effect
# In short: as §4
# [9] = qHTS RealTime-Glo MT Cell Viability Assay in HEK293 cells - 0 hour (AID 1224880); also: top concentration of the series differs between compounds; nearly all actives have a fitted effect of over 45% in size
# In short: as §3
# [10] = A CellTox Green Cytotoxicity Assay to monitor cytotoxicity in HEK293 cells - 32 hour (AID 1224881); also: nearly all actives have a fitted effect of over 40% in size; also: potency is read from the fitted curve at half-maximal effect
# In short: as §1
# [11] = A CellTox Green Cytotoxicity Assay to monitor cytotoxicity in HepG2 cells - 0 hour (AID 1224882); also: nearly all actives have a fitted effect of over 35% in size
# In short: as §4
# [12] = A CellTox Green Cytotoxicity Assay to monitor cytotoxicity in HepG2 cells - 32 hour (AID 1224883); also: nearly all actives have a fitted effect of over 50% in size; also: potency is read from the fitted curve at half-maximal effect
# In short: as §4
# [13] = A CellTox Green Cytotoxicity Assay to monitor cytotoxicity in HEK293 cells - 8 hour (AID 1224884); also: nearly all actives have a fitted effect of over 35% in size; also: potency is read from the fitted curve at half-maximal effect
# In short: as §1
# [14] = qHTS RealTime-Glo MT Cell Viability Assay in HepG2 cells - 16 hour (AID 1224885); also: nearly all actives have a fitted effect of over 50% in size; also: potency is read from the fitted curve at half-maximal effect
# In short: as §5
# [15] = qHTS RealTime-Glo MT Cell Viability Assay in HEK293 cells - 24 hour (AID 1224886); also: nearly all actives have a fitted effect of over 50% in size; also: potency is read from the fitted curve at half-maximal effect
# In short: as §2
# [16] = qHTS RealTime-Glo MT Cell Viability Assay in HEK293 cells - 8 hour (AID 1224887); also: nearly all actives have a fitted effect of over 50% in size; also: potency is read from the fitted curve at half-maximal effect
# In short: as §3
# [17] = A CellTox Green Cytotoxicity Assay to monitor cytotoxicity in HEK293 cells - 16 hour (AID 1224888); also: nearly all actives have a fitted effect of over 35% in size; also: potency is read from the fitted curve at half-maximal effect
# In short: as §1
# [18] = A CellTox Green Cytotoxicity Assay to monitor cytotoxicity in HepG2 cells - 8 hour (AID 1224890); also: nearly all actives have a fitted effect of over 45% in size; also: potency is read from the fitted curve at half-maximal effect
# In short: as §4
# [19] = A CellTox Green Cytotoxicity Assay to monitor cytotoxicity in HepG2 cells - 24 hour (AID 1224878); also: nearly all actives have a fitted effect of over 45% in size
# In short: as §4
# [20] = qHTS RealTime-Glo MT Cell Viability Assay in HepG2 cells - 0 hour (AID 1224889); also: nearly all actives have a fitted effect of over 50% in size
# In short: as §5
smiles,measurement,setting,value
Cc1cc(Cc2cc(C)cc(C(C)(C)C)c2O)c(O)c(C(C)(C)C)c1,Potency,[1],43.9 µM (active) and 43.6 µM (active)
same,Potency,[2],15.6 µM (active) and 17.4 µM (active)
same,Potency,[3],38.9 µM (active)
same,Potency,[4],8.75 µM (active) and 15.5 µM (active)
same,Potency,[5],43.9 µM (active) and 43.6 µM (active)
same,Potency,[6],39.1 µM (active) and 38.9 µM (active)
same,Potency,[7],49.2 µM (active) and 49 µM (active)
same,Potency,[8],49.2 µM (active) and 43.6 µM (active)
same,Potency,[9],inactive
same,Potency,[10],49.2 µM (active) and 43.6 µM (active)
same,Potency,[11],inactive
same,Potency,[12],43.9 µM (active) and 43.6 µM (active)
same,Potency,[13],49.2 µM (active) and inactive
same,Potency,[14],43.9 µM (active) and 43.6 µM (active)
same,Potency,[15],12.4 µM (active) and 15.5 µM (active)
same,Potency,[16],15.6 µM (active) and 19.5 µM (active)
same,Potency,[17],49.2 µM (active)
same,Potency,[18],43.9 µM (active) and 34.7 µM (active)
CC(C(O)c1ccc(O)cc1)N1CCC(Cc2ccccc2)CC1 (configuration not stated),Potency,[1],inactive
same,Potency,[2],inactive
same,Potency,[3],inactive
same,max response,[4],-13.3% (inactive)
same,Potency,[5],inactive
same,Potency,[6],inactive
same,Potency,[7],inactive
same,Potency,[19],inactive
same,Potency,[8],inactive
same,Potency,[9],inactive
same,Potency,[10],inactive
same,Potency,[11],inactive
same,Potency,[12],inactive
same,Potency,[13],inactive
same,Potency,[15],inactive
same,Potency,[16],inactive
same,Potency,[17],inactive
same,Potency,[18],inactive
CC(C)(C)c1ccccc1,Potency,[1],inactive
same,Potency,[2],inactive
same,Potency,[3],inactive
same,max response,[4],0.372% (inactive)
same,Potency,[5],inactive
same,Potency,[6],inactive
same,Potency,[7],inactive
same,Potency,[8],inactive
same,Potency,[9],inactive
same,Potency,[10],inactive
same,Potency,[11],inactive
same,Potency,[12],inactive
same,Potency,[13],inactive
same,Potency,[14],inactive
same,Potency,[15],inactive
same,Potency,[16],inactive
same,Potency,[17],inactive
same,Potency,[20],inactive
same,Potency,[18],inactive
CCC(C)(Oc1ccc(C2(c3ccc(OC(C)(CC)C(=O)O)cc3)CCCCC2)cc1)C(=O)O (configuration not stated),Potency,[1],inactive
same,Potency,[2],inactive
same,Potency,[3],inactive
same,max response,[4],8.3% (inactive)
same,Potency,[5],inactive
same,Potency,[6],inactive
same,Potency,[7],inactive
same,Potency,[19],inactive
same,Potency,[8],inactive
same,Potency,[9],inactive
same,Potency,[10],inactive
same,Potency,[11],inactive
same,Potency,[12],inactive
same,Potency,[13],inactive
same,Potency,[15],inactive
same,Potency,[16],inactive
same,Potency,[17],inactive
same,Potency,[18],inactive
CC1=C(C=O)C(C)(C)CC=C1,Potency,[1],inactive
same,Potency,[2],inactive
same,Potency,[3],inactive
same,max response,[4],-1.02% (inactive)
same,Potency,[5],inactive
same,Potency,[6],inactive
same,Potency,[7],inactive
same,Potency,[19],inactive
same,Potency,[8],inactive
same,Potency,[9],inactive
same,Potency,[11],inactive
same,Potency,[12],inactive
same,Potency,[13],inactive
same,Potency,[14],inactive
same,Potency,[15],inactive
same,Potency,[16],inactive
same,Potency,[17],inactive
same,Potency,[20],inactive
same,Potency,[18],inactive
